# Data published in PubChem BioAssay (NCATS).
# Inconclusive results are not listed. Entries that show only a call come without a potency. Active and inactive are the calls of the source. Unless noted, the call rests on the fitted dose curve; in most records, active means well fitted curve in the direction sought with a large enough effect; inconclusive means small, poorly fitted or top-dose-only effect, or another doubt; inactive means no such curve, though single readings can be large; an effect the other way counts as inactive or inconclusive.
# What was measured:
# [1] = target: Cytochrome P450 1A2 (Homo sapiens) (UniProt P05177); experiment: p450-cyp1a2 (AID 410; calls by dose curve; further: potency means the concentration at half of the fitted maximal effect)
# How it was run: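 20nM CYP1A2, 100uM Luciferin-ME (=Km), 100mM KPO4; cpd 10 min RT; +NADPH regen, 60 min RT; stop/detect 20 min; luminescence. Normalized to furafylline 57 uM = full inhibition.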
# [2] = Stat Signaling Pathway (AID 446; active means well fitted curve in either direction with a large enough effect, not every such curve was filed as active;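 further: ME-180 cervical cancer cells given 40 pM IL-6 alongside compound; SIE-controlled beta-lactamase reporter measured as 460/530 nm FRET emission ratio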)
# How it was run: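 Normalization used AC90 stimulation (300 pM IL-6) and AC90 inhibition (125 nM pan-JAK inhibitor at 40 pM IL-6). The underlying signal is SIE-driven beta-lactamase in ME-180 cells after 5 h IL-6 exposure with compound.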
# [3] = target: 3',5'-cyclic-AMP phosphodiesterase 4B (Homo sapiens) (UniProt Q07343); experiment: qHTS Assay for Inhibitors of PDE-IV (AID 607; active means well fitted activation curve with a large enough effect in the main read-out, with a control signal flat, not every such curve was filed as active)
# How it was run: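 HEK293 ACTOne cells with CNG channel (1000/well), endogenous PDE4; membrane potential dye, compounds up to 22.9 uM final. Fluorescence Ex 535/Em 590; RO 20-1724 (100 uM final) as reference.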
# [4] = target: Cytochrome P450 3A4 (Homo sapiens) (UniProt P08684); experiment: qHTS Assay for Inhibitors and Substrates of Cytochrome P450 3A4 (AID 884); further: nearly all actives have a fitted effect of over 50% in size; further: potency means the concentration at half of the fitted maximal effect; on activity change, negative = inhibition: series mostly up to about 57 µM
# How it was run: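 Luminescent readout of luciferin produced by CYP3A4 (20 nM) dealkylation of Luciferin-PPXE, 25 uM (its KM). NADPH-driven reaction ran 60 min at RT after 10 min compound preincubation; data scaled to 57 uM ketoconazole as 100% inhibition.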
# [5] = target: Cytochrome P450 3A4 (Homo sapiens) (UniProt P08684); experiment: qHTS Assay for Activators of Cytochrome P450 3A4 (AID 885); further: nearly all actives have a fitted effect of over 65% in size
# How it was run: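 Human CYP3A4 dealkylates Luciferin-PPXE to luciferin, which luciferase detection converts to light. Substrate was at its KM (25uM), buffer 200mM KPO4, reaction 60 min at RT.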
# [6] = target: Dual specificity protein kinase CLK4 (Homo sapiens) (UniProt Q9HAZ1); experiment: qHTS Assay for Inhibitors of CDC-like Kinase 4 (ADP-Glo Assay) (AID 1771); further: nearly all actives have a fitted effect of over 70% in size; further: potency means the concentration at half of the fitted maximal effect
# How it was run: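 25 nM Clk4, 100 uM RS peptide, 1 uM ATP (final); 2 mM MgCl2, 0.5 mM EGTA, 2.5 mM DTT, 0.01% Triton X-100; 1 hr RT. ADP-Glo readout: ATP depletion 45 min, conversion/luciferase 30 min, luminescence.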
# [7] = target: Estrogen receptor (Homo sapiens) (UniProt P03372); experiment: qHTS assay for small molecule antagonists of estrogen receptor alpha signaling (AID 588513; active means well fitted curve in the direction sought with a large enough effect in the signal ratio, with a control signal flat, not every such curve was filed as active; the % refers to the signal ratio)
# How it was run: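 Beta-lactamase reporter, antagonist mode, HEK 293 GripTite cells; 0.5nM E2 stimulus, 18 h, 37 C; CCF4 dye 2 h RT; fluorescence. IC50 and efficacy from Hill fits, normalized to E2 and DMSO.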
# [8] = target: Peroxisome proliferator-activated receptor gamma (Homo sapiens) (UniProt P37231); experiment: qHTS assay for small molecule agonists of peroxisome proliferator-activated receptor gamma signaling (AID 588536; active means well fitted curve in the direction sought with a large enough effect in the signal ratio, with a control signal flat, not every such curve was filed as active; the % refers to the signal ratio)
# How it was run: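 Cells were plated and held 6–6.5 h at 37 C, then compounds were added as a titration series. After a further 16 h, CCF4 dye was loaded for 2 h at room temperature and emission at 460/530 nm recorded.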
# [9] = qHTS assay for small molecule antagonists of retinoid X receptor alpha signaling (AID 588546; active means well fitted inhibition curve with a large enough effect in the signal ratio, with a control signal flat, not every such curve was filed as active; the % refers to the signal ratio;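 further: cells stimulated with 9-cis-retinoic acid as agonist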); details: HEK293T RXRa-UAS-bla, beta-lactamase ratio, antagonist mode; measured here: W530 green channel, cytotoxicity proxy
# How it was run: (§1)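 Beta-lactamase reporter inhibition, read as CCF4 fluorescence ratio (ex 405, em 460/530 nm) after 2 h at RT. HEK293T UAS-bla cells, 2500/well, were stimulated with 9-cis-RA at 500 or 100 nM final alongside test compound for 18 h at 37 C.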
# [10] = target: Retinoic acid receptor RXR-alpha (Homo sapiens) (UniProt P19793); experiment: as above; details: HEK293T RXRa-UAS-bla, beta-lactamase ratio, antagonist mode
# How it was run: as §1
# [11] = qHTS assay for small molecule activators of the p53 signaling pathway (AID 651743; active means well fitted activation curve with a large enough effect in the signal ratio, not every such curve was filed as active; the % refers to the signal ratio; further: series mostly up to about 92 µM); details: HCT-116 p53RE-bla, beta-lactamase FRET ratio, 16 h; activation: stronger effect = higher value
# How it was run: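 Reporter: beta-lactamase driven by p53 response elements, stably integrated in HCT-116 cells. Cells seeded at 4,000/well, 5 h preincubation, compound (DMSO) 16 h at 37 C; B/G FRET substrate 2 h RT; fluorescence intensity read.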
# [12] = qHTS assay for environmental chemicals that activate the Aryl hydrocarbon Receptor (AhR) signaling pathway (AID 651777); details: 1A2-DRE human hepatoma cells, luciferase, 24 h; activation: stronger effect = higher value; further: nearly all actives have a fitted effect of over 15% in size
# How it was run: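 Luminescence (One-Glo, 30 min, room temperature) reports AhR-driven luciferase in stably transfected human hepatoma cells bearing DRE and CYP1A2 promoter. Cells (1,200/well) were treated with compound for 24 hr at 37 C in qHTS format.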
# [13] = target: Peroxisome proliferator-activated receptor alpha (Homo sapiens) (UniProt Q07869); experiment: qHTS assay for small molecule agonists of the peroxisome proliferator-activated receptor alpha (PPARalpha) signaling pathway (AID 651778); details: PathHunter PPARalpha complementation, chemiluminescence, 6 h; max response: stronger effect = higher value
# How it was run: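 Enzyme-fragment complementation assay in which ligand-bound PPARalpha translocates and forms an active enzyme that generates chemiluminescence. Cells were plated overnight, exposed to compound for 6 hr at 37 C, and then given detection reagent for 60 min at room temperature.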
# [14] = qHTS assay for cell viability of HEK293 cells (AID 743288); details: ATP luminescence (CellTiter-Glo), 18 h; max response: stronger effect = lower value; further: nearly all actives have a fitted effect of over 50% in size
# How it was run: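 ATP luminescence (CellTiter-Glo) reports metabolically competent cell number after parental HEK293 cells, 2,000/well, were treated with DMSO-dissolved compounds for 18 h at 37 C; reagent incubation 30 min, room temperature.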
# [15] = Viability counterscreen for agonist of constitutive androstane receptor (CAR) against the NCATS DSHEA and TCM libraries (AID 1794838);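 further: HepG2 cells with CYP2B6 reporter and hCAR plus 0.75 µM PK11195 antagonist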
# How it was run: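 Viability by CellTiter-Fluor fluorescence, 405/540 nm, after 1 h at 37C. HepG2-CYP2B6-hCAR cells were exposed 24 h to test substances in presence of 0.75 uM PK11195 (final).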
# [16] = target: Cytochrome P450 2C9 (Homo sapiens) (UniProt P11712); experiment: qHTS for inhibitors of CYP2C9 against the NCATS DSHEA and TCM libraries (AID 1919973); further: potency means the concentration at half of the fitted maximal effect;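 on activity change, negative = inhibition: luminogenic pro-luciferin CYP2C9 substrate turned into luciferin with NADPH regeneration; series mostly up to about 34 µM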
# How it was run: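 Substances were tested against enzyme with a pro-luciferin substrate; minus-enzyme wells served as background. After NADPH-initiated oxidation (30-45 min, RT), light was generated with P450-Glo reagent.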
# [17] = target: Nuclear receptor subfamily 1 group I member 2 (Homo sapiens) (UniProt O75469); experiment: Dual reporter qHTS for agonist of Pregnane X Receptor (hPXR) against the NCATS DSHEA and TCM libraries: Luminescence readout (AID 1920059); further: potency means the concentration at half of the fitted maximal effect
# How it was run: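 hPXR-Luc HepG2 cells, 2000/well in 5% charcoal-stripped FBS medium, attached 5 h, then exposed 24 h at 37C to compounds. Viability by CellTiter-Fluor, then luciferase luminescence with ONE-Glo.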
# Chain of Cytochrome P450 3A4 (Homo sapiens) (P08684 whole entry, looked up): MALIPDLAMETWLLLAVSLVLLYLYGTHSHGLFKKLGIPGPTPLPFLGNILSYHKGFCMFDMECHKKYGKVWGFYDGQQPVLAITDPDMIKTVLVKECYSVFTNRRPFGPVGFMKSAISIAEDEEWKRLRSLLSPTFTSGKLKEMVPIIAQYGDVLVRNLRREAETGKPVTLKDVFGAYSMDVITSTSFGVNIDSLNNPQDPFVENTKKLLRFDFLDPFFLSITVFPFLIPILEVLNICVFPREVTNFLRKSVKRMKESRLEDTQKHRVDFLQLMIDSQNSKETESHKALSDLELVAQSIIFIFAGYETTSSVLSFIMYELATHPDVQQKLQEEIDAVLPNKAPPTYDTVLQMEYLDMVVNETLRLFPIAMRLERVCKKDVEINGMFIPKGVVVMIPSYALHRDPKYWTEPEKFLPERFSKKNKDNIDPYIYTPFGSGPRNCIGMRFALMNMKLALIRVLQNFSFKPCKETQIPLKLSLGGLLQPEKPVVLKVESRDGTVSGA
# Chain of Cytochrome P450 1A2 (Homo sapiens) (P05177 whole entry, looked up): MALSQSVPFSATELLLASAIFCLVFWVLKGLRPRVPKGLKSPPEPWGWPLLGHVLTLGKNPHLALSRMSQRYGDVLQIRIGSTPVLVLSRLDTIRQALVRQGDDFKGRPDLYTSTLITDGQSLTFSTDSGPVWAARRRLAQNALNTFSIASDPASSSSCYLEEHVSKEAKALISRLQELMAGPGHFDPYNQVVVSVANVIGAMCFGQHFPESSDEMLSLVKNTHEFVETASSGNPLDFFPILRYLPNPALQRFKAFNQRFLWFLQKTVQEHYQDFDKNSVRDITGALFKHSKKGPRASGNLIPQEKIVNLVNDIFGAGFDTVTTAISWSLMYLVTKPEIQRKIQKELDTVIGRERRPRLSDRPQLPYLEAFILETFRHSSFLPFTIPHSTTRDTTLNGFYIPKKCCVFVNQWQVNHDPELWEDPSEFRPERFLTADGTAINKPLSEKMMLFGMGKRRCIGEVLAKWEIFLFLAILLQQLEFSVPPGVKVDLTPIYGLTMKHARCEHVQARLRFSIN
# Chain of 3',5'-cyclic-AMP phosphodiesterase 4B (Homo sapiens) (Q07343 whole entry, looked up): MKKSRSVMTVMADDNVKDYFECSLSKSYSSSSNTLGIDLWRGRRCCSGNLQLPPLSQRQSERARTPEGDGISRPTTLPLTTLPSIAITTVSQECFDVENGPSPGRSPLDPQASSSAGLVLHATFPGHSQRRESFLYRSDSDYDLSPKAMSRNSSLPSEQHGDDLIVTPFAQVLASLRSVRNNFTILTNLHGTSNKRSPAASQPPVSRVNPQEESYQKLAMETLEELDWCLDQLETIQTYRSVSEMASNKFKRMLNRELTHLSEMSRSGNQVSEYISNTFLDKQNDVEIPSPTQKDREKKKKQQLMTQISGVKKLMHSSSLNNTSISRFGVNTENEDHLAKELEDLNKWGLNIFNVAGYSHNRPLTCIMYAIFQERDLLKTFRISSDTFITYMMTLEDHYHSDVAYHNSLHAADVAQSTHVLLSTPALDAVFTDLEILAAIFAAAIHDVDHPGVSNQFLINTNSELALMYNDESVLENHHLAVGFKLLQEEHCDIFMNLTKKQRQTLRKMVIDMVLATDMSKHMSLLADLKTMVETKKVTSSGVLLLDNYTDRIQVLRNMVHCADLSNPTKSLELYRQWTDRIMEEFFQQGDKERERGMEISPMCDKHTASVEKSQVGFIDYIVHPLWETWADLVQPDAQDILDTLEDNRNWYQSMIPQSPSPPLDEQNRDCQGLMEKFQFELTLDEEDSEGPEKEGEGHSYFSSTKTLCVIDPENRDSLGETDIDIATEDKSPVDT
# Chain of Dual specificity protein kinase CLK4 (Homo sapiens) (Q9HAZ1 whole entry, looked up): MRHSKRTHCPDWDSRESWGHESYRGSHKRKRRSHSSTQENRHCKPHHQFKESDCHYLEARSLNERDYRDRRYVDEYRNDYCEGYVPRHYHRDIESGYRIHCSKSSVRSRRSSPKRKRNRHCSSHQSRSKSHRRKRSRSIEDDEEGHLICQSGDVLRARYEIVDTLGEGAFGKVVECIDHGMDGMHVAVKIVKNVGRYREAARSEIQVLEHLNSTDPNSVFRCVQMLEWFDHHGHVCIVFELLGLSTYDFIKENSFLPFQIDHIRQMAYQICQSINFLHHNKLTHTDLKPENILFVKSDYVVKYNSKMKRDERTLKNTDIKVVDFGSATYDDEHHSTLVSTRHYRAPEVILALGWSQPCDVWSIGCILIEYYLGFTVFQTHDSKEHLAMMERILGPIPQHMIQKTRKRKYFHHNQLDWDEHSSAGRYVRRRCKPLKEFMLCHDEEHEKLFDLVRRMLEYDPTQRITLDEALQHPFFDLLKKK
# Chain of Nuclear receptor subfamily 1 group I member 2 (Homo sapiens) (O75469 whole entry, looked up): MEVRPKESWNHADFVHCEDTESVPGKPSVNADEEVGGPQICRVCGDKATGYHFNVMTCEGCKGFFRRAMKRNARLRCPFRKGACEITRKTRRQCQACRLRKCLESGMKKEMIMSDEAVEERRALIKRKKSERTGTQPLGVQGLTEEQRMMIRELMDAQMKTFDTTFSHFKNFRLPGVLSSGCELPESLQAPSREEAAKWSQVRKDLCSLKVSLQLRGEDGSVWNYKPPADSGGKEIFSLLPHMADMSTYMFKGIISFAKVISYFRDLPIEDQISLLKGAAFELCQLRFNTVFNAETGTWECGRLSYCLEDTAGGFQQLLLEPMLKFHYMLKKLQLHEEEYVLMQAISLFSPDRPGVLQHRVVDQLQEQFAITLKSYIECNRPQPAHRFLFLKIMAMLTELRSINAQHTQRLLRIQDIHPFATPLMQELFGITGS
# Chain of Cytochrome P450 2C9 (Homo sapiens) (P11712 whole entry, looked up): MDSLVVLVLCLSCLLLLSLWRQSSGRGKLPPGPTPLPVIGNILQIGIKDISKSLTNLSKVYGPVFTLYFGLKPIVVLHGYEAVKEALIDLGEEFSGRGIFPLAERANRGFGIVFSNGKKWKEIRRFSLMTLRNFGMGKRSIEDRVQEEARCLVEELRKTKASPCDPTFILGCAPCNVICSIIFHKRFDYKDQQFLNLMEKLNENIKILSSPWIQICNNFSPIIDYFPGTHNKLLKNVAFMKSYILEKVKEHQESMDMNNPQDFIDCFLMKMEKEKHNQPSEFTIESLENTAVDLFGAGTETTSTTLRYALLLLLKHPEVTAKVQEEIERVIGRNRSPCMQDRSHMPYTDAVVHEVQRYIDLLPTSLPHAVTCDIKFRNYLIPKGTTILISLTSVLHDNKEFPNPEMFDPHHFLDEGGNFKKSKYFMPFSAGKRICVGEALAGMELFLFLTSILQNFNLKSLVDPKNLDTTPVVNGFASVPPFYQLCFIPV
# Chain of Retinoic acid receptor RXR-alpha (Homo sapiens) (P19793 whole entry, looked up): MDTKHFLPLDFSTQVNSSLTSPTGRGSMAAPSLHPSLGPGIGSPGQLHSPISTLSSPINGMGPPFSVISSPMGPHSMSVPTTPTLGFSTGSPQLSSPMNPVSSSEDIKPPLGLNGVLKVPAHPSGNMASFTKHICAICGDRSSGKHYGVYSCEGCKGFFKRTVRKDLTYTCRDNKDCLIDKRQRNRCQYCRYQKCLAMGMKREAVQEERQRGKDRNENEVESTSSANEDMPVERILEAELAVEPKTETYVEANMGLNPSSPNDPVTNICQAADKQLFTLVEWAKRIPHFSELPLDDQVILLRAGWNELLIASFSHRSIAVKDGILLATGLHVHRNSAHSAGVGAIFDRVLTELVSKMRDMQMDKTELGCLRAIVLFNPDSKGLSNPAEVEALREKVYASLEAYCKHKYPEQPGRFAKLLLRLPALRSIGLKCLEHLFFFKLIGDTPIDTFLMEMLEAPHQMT
# Chain of Peroxisome proliferator-activated receptor alpha (Homo sapiens) (Q07869 whole entry, looked up, the tested form may be a part): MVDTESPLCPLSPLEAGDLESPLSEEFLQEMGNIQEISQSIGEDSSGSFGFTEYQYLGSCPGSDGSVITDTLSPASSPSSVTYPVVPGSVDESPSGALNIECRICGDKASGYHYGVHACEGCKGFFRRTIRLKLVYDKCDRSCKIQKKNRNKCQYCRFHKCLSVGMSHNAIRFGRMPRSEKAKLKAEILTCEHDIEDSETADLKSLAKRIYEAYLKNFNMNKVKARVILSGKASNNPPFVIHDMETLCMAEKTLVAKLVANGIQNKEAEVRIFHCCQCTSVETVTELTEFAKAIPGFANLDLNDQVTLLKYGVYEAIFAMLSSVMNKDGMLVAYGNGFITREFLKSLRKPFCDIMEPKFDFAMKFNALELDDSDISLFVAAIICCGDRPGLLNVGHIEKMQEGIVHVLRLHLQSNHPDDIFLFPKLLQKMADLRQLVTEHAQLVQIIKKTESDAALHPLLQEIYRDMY
# Chain of Peroxisome proliferator-activated receptor gamma (Homo sapiens) (P37231 whole entry, looked up): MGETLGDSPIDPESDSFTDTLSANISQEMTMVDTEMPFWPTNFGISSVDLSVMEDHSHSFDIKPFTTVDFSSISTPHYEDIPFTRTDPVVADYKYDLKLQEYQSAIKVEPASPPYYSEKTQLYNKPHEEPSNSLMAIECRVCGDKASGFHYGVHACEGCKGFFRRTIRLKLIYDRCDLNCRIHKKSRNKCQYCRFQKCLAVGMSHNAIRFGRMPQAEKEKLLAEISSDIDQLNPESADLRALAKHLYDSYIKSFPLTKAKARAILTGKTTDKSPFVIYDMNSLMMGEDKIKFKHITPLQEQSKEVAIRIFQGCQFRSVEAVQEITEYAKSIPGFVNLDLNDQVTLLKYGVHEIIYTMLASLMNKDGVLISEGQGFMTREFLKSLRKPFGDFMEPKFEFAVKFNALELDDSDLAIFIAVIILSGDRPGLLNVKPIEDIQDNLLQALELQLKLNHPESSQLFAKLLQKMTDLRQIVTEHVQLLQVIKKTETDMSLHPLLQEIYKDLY
compound,measurement,setting,value
COc1ccc2[nH]cc(CCNc3nc(-c4ccccc4OC)nc4ccccc34)c2c1,Potency,[1],6.31 µM (active)
same,outcome,[2],inactive
same,Potency,[3],inactive
same,Potency,[4],2.51 µM (active)
same,outcome,[5],inactive
same,Potency,[6],35.5 µM (active)
C=C(C)C1CC=C(C)C(O)C1 (stereo unspecified),Potency,[4],inactive
same,Potency,[7],inactive
same,outcome,[8],inactive
same,max response,[9],-6.28%
same,max response,[10],5.08% (inactive)
same,activation,[11],-1.04% (inactive)
same,activation,[12],-0.5% (inactive)
same,max response,[13],-4.25% (inactive)
same,max response,[14],0.258% (inactive)
same,outcome,[15],inactive
same,Potency,[16],inactive
C=C1CC[C@H](O)C/C1=C\C=C1/CCC[C@]2(C)[C@@H]([C@H](C)CC[C@H](C)C(C)C)CC[C@@H]12,outcome,[15],inactive
same,Potency,[17],28.2 µM (active)
O=C(O)CC(O)(C(=O)O)C(O)C(=O)O (stereo unspecified),outcome,[15],inactive
same,Potency,[16],inactive
CC(C)(O)[C@@H]1CC[C@](C)([C@@H]2[C@H](O)C[C@]3(C)C4C[C@@H](O[C@H]5O[C@@H](CO)[C@H](O)[C@@H](O)[C@@H]5O)C5C(C)(C)[C@H](O[C@H]6OC[C@H](O)[C@@H](O)[C@@H]6O)CC[C@]56CC46CC[C@@]23C)O1 (stereo partly specified),outcome,[15],inactive
same,Potency,[16],inactive
same,Potency,[17],inactive
Cc1ncc(COP(=O)(O)O)c(C)c1O,"activity change, negative = inhibition",[1],-20.3% [at 11.4 µM] (inactive)
same,outcome,[2],inactive
same,Potency,[3],inactive
same,outcome,[15],inactive
CC1=CCC(O)(C(C)C)CC1 (stereo unspecified),outcome,[15],inactive
same,Potency,[16],inactive
same,Potency,[17],inactive
CN1CCN(c2ncnc3ccc(-c4cccc(C#N)c4)cc23)CC1,Potency,[1],1.26 µM (active)
same,outcome,[2],inactive
same,outcome,[5],inactive
same,Potency,[6],15.8 µM (active)
COc1ccc2[nH]cc(CCNc3ncncc3-c3ccccc3C)c2c1,Potency,[1],0.631 µM (active)
same,Potency,[3],inactive
same,Potency,[4],0.316 µM (active)
same,outcome,[5],inactive
same,Potency,[6],28.2 µM (active)
COc1ccc2[nH]cc(CCNc3cc(-c4ccccc4OC)ncn3)c2c1,Potency,[1],1.58 µM (active)
same,Potency,[3],inactive
same,Potency,[4],6.31 µM (active)
same,outcome,[5],inactive
same,Potency,[6],25.1 µM (active)
CC(C)=CCC[C@](C)(O[C@@H]1O[C@H](CO)[C@@H](O)[C@H](O)[C@H]1O)[C@H]1CC[C@]2(C)[C@@H]1[C@H](O)C[C@@H]1[C@@]3(C)CC[C@H](O)C(C)(C)[C@@H]3[C@@H](O[C@@H]3O[C@H](CO)[C@@H](O)[C@H](O)[C@H]3O[C@@H]3O[C@@H](C)[C@H](O)[C@@H](O)[C@H]3O)C[C@]12C,outcome,[15],inactive
CC1=CC[C@H](C(C)C)C=C1,outcome,[15],inactive
C=C1C[C@@]23CC[C@H]4[C@@](C)(CCC[C@@]4(C)C(=O)O[C@@H]4O[C@H](CO)[C@@H](O)[C@H](O)[C@H]4O[C@@H]4O[C@H](CO)[C@@H](O)[C@H](O)[C@H]4O)[C@@H]2CC[C@]1(O[C@@H]1O[C@H](CO)[C@@H](O)[C@H](O)[C@H]1O[C@@H]1O[C@H](CO)[C@@H](O)[C@H](O)[C@H]1O)C3,outcome,[15],inactive
same,Potency,[16],inactive
O=c1c(-c2ccccc2)nc2cncnc2n1Cc1ccccc1,outcome,[2],inactive
same,Potency,[6],inactive
COc1ccc2[nH]cc(CCNc3ncncc3-c3cccc(C#N)c3)c2c1,outcome,[2],inactive
same,Potency,[3],inactive
same,Potency,[6],25.1 µM (active)
CN(CC(=O)O)C(=N)N,outcome,[15],inactive
same,Potency,[17],inactive
O=C(/C=C/c1ccc(O)c(O)c1)O[C@@H]1CC(C(=O)O)=C[C@@H](O)[C@H]1O,outcome,[15],inactive
CC1(C)CC[C@]2(C(=O)O)CC[C@]3(C)C(=CCC4[C@@]5(C)CC[C@H](O)[C@@](C)(CO)C5CC[C@]43C)[C@H]2C1 (stereo partly specified),outcome,[15],inactive
same,Potency,[16],inactive
C=C/C(C)=C/C/C=C(\C)CCC=C(C)C,outcome,[15],inactive
same,Potency,[16],35.5 µM (active)
C[C@@H]1O[C@@H](OC[C@H]2OC(Oc3c(-c4ccc(O)c(O)c4)oc4cc(O)cc(O)c4c3=O)[C@H](O)[C@@H](O)[C@@H]2O)[C@H](O)[C@H](O)[C@H]1O (stereo partly specified),outcome,[15],inactive
same,Potency,[16],inactive
C[C@@H]1CC[C@]2(C)CC[C@]3(C)C(=CC(=O)C4[C@@]5(C)CC[C@@H](O)[C@](C)(C(=O)O)C5CC[C@]43C)C2[C@H]1C (stereo partly specified),outcome,[15],inactive
same,Potency,[17],inactive
C=C1CC/C=C(/C)CC[C@@H]2[C@@H]1CC2(C)C,outcome,[15],inactive
COc1ccc(C(=O)O)cc1,outcome,[15],inactive
same,Potency,[17],inactive
COc1ccc(Oc2ncc3nc(-c4ccccc4)c(=O)n(C[C@H]4CCCO4)c3n2)cc1,outcome,[2],inactive
same,Potency,[3],inactive
same,Potency,[6],inactive
Cn1c(=O)c(-c2ccc(Cl)cc2)nc2cncnc21,Potency,[1],0.0251 µM (active)
same,outcome,[2],inactive
same,Potency,[3],inactive
same,Potency,[6],inactive
Cc1ccc(C(C)C)cc1,outcome,[15],inactive
same,Potency,[16],inactive
CC(=O)OC1CC2CCC1(C)C2(C)C (stereo unspecified),outcome,[15],inactive
same,Potency,[16],inactive
same,Potency,[17],inactive
CCCCCCCCCCCCCCCCCCCCCCCCCCCCCCO,"activity change, negative = cytotoxicity",[15],8.74% [at 5 µM] (inactive)
O=C(O)c1ccccc1,Potency,[4],inactive
same,Potency,[7],inactive
same,outcome,[8],inactive
same,max response,[9],-4.31%
same,max response,[10],-3.53% (inactive)
same,activation,[11],7.69% (inactive)
same,activation,[12],2.1% (inactive)
same,max response,[13],-2.27% (inactive)
same,max response,[14],-1.04% (inactive)
same,outcome,[15],inactive
same,Potency,[16],inactive
CCCCCCCCC[C@@H](O)CC(=O)CCc1ccc(O)c(OC)c1,outcome,[15],inactive
CC1=CCC(=C(C)C)CC1,outcome,[15],inactive
same,Potency,[16],inactive
same,Potency,[17],inactive
